Assay [1] is described as follows: qHTS assay to identify small molecule antagonists of the glucocorticoid receptor (GR) signaling pathway - cell viability counter screen (AID 720693). Note: nearly all actives have a fitted effect of over 55% in size. On the technique in general: qHTS replaces the single test concentration by a dilution series.
Assay [2] can be described thus: qHTS assay for identifying genotoxic compounds that show differential cytotoxicity against isogenic chicken DT40 cell lines with known DNA damage response pathways - wild type cell line (AID 743012). Note: nearly all actives have a fitted effect of over 60% in size. Summed up:
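Viability of DNA repair-proficient chicken DT40 cells was assessed by CellTiter-Glo luminescence following 40 h compound exposure at 37 C/5% CO2.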

Assay [3] can be described thus: qHTS assay for identifying genotoxic compounds that show differential cytotoxicity against isogenic chicken DT40 cell lines with known DNA damage response pathways - Rev3 mutant cell line (AID 743014). Note: nearly all actives have a fitted effect of over 55% in size. Note: potency is the fitted concentration of half-maximal effect.
A short description of assay [4]: qHTS assay for identifying genotoxic compounds that show differential cytotoxicity against isogenic chicken DT40 cell lines with known DNA damage response pathways - Rad54/Ku70 mutant cell line (AID 743015). Note: nearly all actives have a fitted effect of over 60% in size. Note: potency is the fitted concentration of half-maximal effect.
Assay [5] has as its target Androgen receptor (Homo sapiens) (UniProt P10275). The experiment in a line: qHTS assay to identify small molecule antagonists of the androgen receptor (AR) signaling pathway (AID 743035; active = well fitted inhibition curve with a large enough effect in the signal ratio in the repeat runs, not every such curve was filed as active; the % refers to the signal ratio). Summed up: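 Reporter HEK293 cells were exposed to compounds and R1881 overnight (16 h, 37C); beta-lactamase activity was then quantified by FRET fluorescence.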
For assay [6] the target is unchanged. Description: qHTS assay to identify small molecule agonists of the androgen receptor (AR) signaling pathway (AID 743036; active = well fitted activation curve with a large enough effect in the signal ratio in the repeat runs, with a control signal flat, not every such curve was filed as active; the % refers to the signal ratio). In outline: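 In this Tox21 qHTS, 2,000 HEK293 AR-bla cells per well were incubated with compounds for 16 h at 37C and 5% CO2. Fluorescence intensity was recorded 2 h after adding LiveBLAzer B/G FRET substrate at room temperature.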
Assay [7] shares this target. The experiment in a line: qHTS assay to identify small molecule agonists of the androgen receptor (AR) signaling pathway using the MDA cell line (AID 743040; note: nearly all actives have a fitted effect of over 20% in size). Summed up: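 Stable MMTV-luciferase reporter in MDA-kb2 cells; note the promoter carries GR as well as AR response elements. 16 h compound treatment, 37C, 0% CO2; ONE-Glo luminescence endpoint.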
Assay [8] is described as follows: qHTS assay to identify small molecule antagonists of the androgen receptor (AR) signaling pathway using the MDA cell line - cell viability counter screen (AID 743041; note: nearly all actives have a fitted effect of over 45% in size). In outline:
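Using the breast carcinoma line MDA-kb2 AR-luc, test chemicals were co-incubated with R1881 for 16 h; CellTiter-Fluor reagent, added at 15.5 h, provided a fluorescence measure of live cells.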

Assay [9] has as its target Androgen receptor (Homo sapiens) (UniProt P10275). Description: qHTS assay to identify small molecule antagonists of the androgen receptor (AR) signaling pathway using the MDA cell line (AID 743042; note: nearly all actives have a fitted effect of over 55% in size). Summed up: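 Antagonist mode: compounds plus R1881 agonist added to MDA-kb2 AR-luc cells, incubated 16 h at 37C. Luciferase reporter luminescence quantified, with multiplexed CellTiter-Fluor readout for cell viability.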

Assay [10] in a line: qHTS assay to identify small molecule antagonists of the androgen receptor (AR) signaling pathway - cell viability counter screen (AID 743033; note: nearly all actives have a fitted effect of over 45% in size).

Results filed as inconclusive are left out. Calls of active or inactive are those of the source. Unless noted, calls come from the whole dose curve; as a rule, active = well fitted curve in the direction sought with a large enough effect in the repeat runs; inconclusive = weak or mixed curves; inactive = no such curve, though single readings can be large; an effect the other way counts as inactive or inconclusive.

The text below walks through data of PubChem BioAssay (Tox21).

Chain of Androgen receptor (Homo sapiens) (P10275 whole entry, looked up): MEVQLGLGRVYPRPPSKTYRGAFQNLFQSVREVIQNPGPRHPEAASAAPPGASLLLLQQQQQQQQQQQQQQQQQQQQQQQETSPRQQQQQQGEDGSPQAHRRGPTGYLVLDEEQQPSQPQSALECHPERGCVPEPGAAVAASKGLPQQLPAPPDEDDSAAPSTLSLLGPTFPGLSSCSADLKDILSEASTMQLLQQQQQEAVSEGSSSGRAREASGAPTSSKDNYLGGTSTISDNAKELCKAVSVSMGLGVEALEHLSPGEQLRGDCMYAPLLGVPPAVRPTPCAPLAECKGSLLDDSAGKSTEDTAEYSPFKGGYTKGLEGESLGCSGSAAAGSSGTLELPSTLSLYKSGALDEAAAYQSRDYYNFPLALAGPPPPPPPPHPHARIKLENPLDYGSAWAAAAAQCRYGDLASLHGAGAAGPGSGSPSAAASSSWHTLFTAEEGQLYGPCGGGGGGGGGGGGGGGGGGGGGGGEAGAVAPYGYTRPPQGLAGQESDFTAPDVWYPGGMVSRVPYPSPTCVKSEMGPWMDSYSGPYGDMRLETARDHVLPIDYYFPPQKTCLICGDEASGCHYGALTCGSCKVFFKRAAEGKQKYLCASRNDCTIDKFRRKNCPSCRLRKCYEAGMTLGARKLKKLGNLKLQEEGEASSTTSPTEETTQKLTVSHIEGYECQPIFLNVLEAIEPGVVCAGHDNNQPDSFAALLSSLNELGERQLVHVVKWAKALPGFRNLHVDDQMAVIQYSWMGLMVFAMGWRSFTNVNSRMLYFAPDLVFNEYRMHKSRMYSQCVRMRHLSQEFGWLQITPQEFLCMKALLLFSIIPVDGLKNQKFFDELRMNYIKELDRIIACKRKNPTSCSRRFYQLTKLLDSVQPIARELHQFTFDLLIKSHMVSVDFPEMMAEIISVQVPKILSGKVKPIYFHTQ

Regarding `C#CCN[C@@H]1CCc2ccccc21`, the result in assay [1], in assay [5], in assay [6] and in [9] was inactive. In addition, the Potency entry in assay [2], in assay [3], in assay [4], in assay [7] and in assay [8] was “inactive” throughout.
In the case of `CC(=O)O[C@@H]1CC2CCC1(C)C2(C)C` (stereo partly drawn), the compound was classed as inactive in assay [1], in assay [5], in assay [6] and in assay [9]. The Potency entry in assay [2], in assay [3], in assay [4] and in assay [7] was “inactive” in each case.
For `CC1=C(C(=O)O)N2C(=O)[C@@H](NC(=O)[C@H](N)C3=CCC=CC3)[C@H]2SC1`, the compound was classed as inactive in assay [1] and in assay [10]. In addition, the Potency entry in assay [2], in [3], in [4] and in assay [8] was “inactive” in each case.
In the case of `CC(C)C1OCCN1CCOC(=O)NCCCCCCNC(=O)OCCN1CCOC1C(C)C` (stereo not drawn), the call in [1], in assay [5], in assay [6] and in [9] was inactive. The Potency entry in [2], in [3], in assay [4], in assay [7] and in assay [8] was “inactive” throughout.
As for `COc1ccc(CCO)cc1`, the compound was called inactive in assay [1], in assay [6] and in assay [9]. The Potency result in [2], in [3], in assay [4], in assay [7] and in assay [8] was “inactive” in each case.
With `C[C@H]1[C@@H](c2ccccc2)NC(=O)N1C`, the call in assay [1] was inactive. The Potency result in assay [2], in [3], in assay [4] and in assay [8] was “inactive” throughout.
For the compound `CC(C)OC(=O)OCOP(=O)(CO[C@H](C)Cn1cnc2c(N)ncnc21)OCOC(=O)OC(C)C`, the result in assay [1] and in assay [10] was inactive. Besides, the Potency result in [2], in assay [3], in assay [4] and in assay [8] was “inactive” each time.
Turning to `CNCCS(=O)(=O)O`, the compound was classed as inactive in assay [1]. In addition, the Potency entry in [2], in [3], in assay [4] and in [8] was “inactive” throughout.
Take `CCCC(=O)OC/C=C(\C)CCC=C(C)C`: the outcome in [1] and in assay [10] was inactive. Moreover, the Potency entry in assay [2], in assay [3], in [4] and in [8] was “inactive” in each case.
As to `CCC(=O)c1c(O)cc(O)cc1O`, the compound was called inactive in assay [1], in assay [5] and in assay [9]. For the same compound, the Potency result in assay [2], in [3], in assay [4], in assay [7] and in assay [8] was “inactive” in each case.
Take `COc1nc(N)nc2nc[nH]c12`: the outcome in assay [1] was inactive. Also, the Potency entry in assay [2], in [3], in [4] and in assay [8] was “inactive” throughout.
As for `CC(C)(C)NC[C@H](O)COc1cccc2c1CCCC2=O`, in [1], the result was inactive. In addition, the Potency entry in [2], in assay [3], in assay [4] and in assay [8] was “inactive” each time.
For the compound `CCCCOCCOC(=O)COc1ccc(Cl)cc1Cl`, the compound was called inactive in [1] and in assay [10]. Besides, the Potency entry in [2], in assay [3], in [4] and in assay [8] was “inactive” throughout.
On to `c1ccc(B(c2ccccc2)c2ccccc2)cc1`, for which the compound was classed as inactive in assay [1]. Besides, the Potency entry in assay [2], in assay [3], in [4] and in [8] was “inactive” in each case.
As for `CCCCCCCCCCOC(C)=O`, in [1], the compound was classed as inactive. For the same compound, the Potency entry in assay [2], in [3], in [4] and in assay [8] was “inactive” throughout.
Turning to `O=C(CCCCC(=O)Nc1c(I)cc(I)c(C(=O)O)c1I)Nc1c(I)cc(I)c(C(=O)O)c1I`, the outcome in assay [1] and in assay [10] was inactive. For the same compound, the Potency entry in [2], in assay [3], in assay [4] and in assay [8] was “inactive” in each case.
As for `O=C(O)CONC(=O)c1ccccc1`, the result in [1] and in assay [10] was inactive. The Potency result in assay [3], in assay [4] and in [8] was “inactive” each time.
With `Cn1c(=O)c2[nH]c(Br)nc2n(C)c1=O`, the compound was classed as inactive in assay [1] and in assay [10]. Also, the Potency entry in assay [3], in assay [4] and in assay [8] was “inactive” each time.
For `CCO[Si](CC)(OCC)OCC`, the compound was called inactive in [1], in [5] and in assay [9]. Moreover, the Potency result in [3], in assay [4] and in assay [7] was “inactive” in each case.
As for `CN1CCOC(c2ccccc2)c2ccccc2C1` (stereo not drawn), the outcome in assay [1] was inactive. In addition, the Potency result in assay [3] and in [8] was “inactive” each time.
With `O=Cc1ccccc1Cl`, the Potency result in assay [2], in assay [3], in [4] and in assay [8] was “inactive” in each case.
For the compound `Cc1ccc(C)c([N+](=O)[O-])c1`, the Potency result in assay [2], in assay [3] and in assay [4] was “inactive” in each case. Moreover, the outcome in [10] was inactive.
For `O=C(O)CNC(=O)CNC(=O)CNC(=O)CSC(=O)c1ccccc1`, the compound was called inactive in assay [1] and in [10]. Further, the Potency result in [3], in assay [4] and in assay [8] was “inactive” throughout.
Consider `COc1cc2c(cc1OC)C(=O)C(CC1CCN(Cc3ccccc3)CC1)C2` (stereo not drawn), for which the result in assay [1], in [10], in assay [6] and in [9] was inactive. The Potency entry in [7] and in [8] was “inactive” each time.
For the compound `OCC1(CO)COCOC1`, the compound was called inactive in [1] and in assay [10]. Moreover, the Potency result in assay [3], in assay [4] and in assay [8] was “inactive” in each case.
In the case of `O=C(Cl)c1ccccc1[N+](=O)[O-]`, the Potency entry in [2], in assay [3], in assay [4] and in [7] was “inactive” each time. The compound was classed as inactive in assay [10], in [5], in assay [6] and in assay [9].
Consider `c1ccc(-c2nn[nH]n2)cc1`, for which the call in assay [1] and in [10] was inactive. Further, the Potency result in assay [3], in [4] and in assay [8] was “inactive” throughout.
As to `N[C@@H](Cc1ccc(O)cc1)C(=O)O`, the compound was classed as inactive in [1] and in assay [10]. Moreover, in assay [8], the Potency entry is “inactive”.
On to `COC(=O)c1ccccc1C(=O)O`, for which, in assay [1], the compound was called inactive. In addition, the Potency result in [3], in [4] and in assay [8] was “inactive” each time.
As to `NCC1(Cc2noc(=O)[nH]2)CCCCC1`, the call in [1] and in [10] was inactive. For the same compound, the Potency entry in assay [3], in [4] and in assay [8] was “inactive” each time.
With `CC(=O)OC1CCCCC1C(C)(C)C` (stereo not drawn), the outcome in assay [1], in [10], in assay [5] and in assay [9] was inactive. The Potency result in assay [3], in assay [4] and in assay [7] was “inactive” each time.
Consider `ONc1ccccc1`, for which the Potency result in assay [4] is “inactive”. Also, the compound was called inactive in assay [10].
On to `CC1CC(=O)CC(C)(C)C1` (stereo not drawn), for which the Potency result in [2], in assay [3] and in assay [4] was “inactive” in each case. Moreover, the compound was called inactive in [10].
As to `O=C(NCN1CCOCC1)c1cnccn1`, the Potency result in assay [2], in assay [3], in assay [4] and in assay [7] was “inactive” each time. The outcome in assay [10], in assay [5], in assay [6] and in assay [9] was inactive.
As for `O=C[O][Al]([O]C=O)[O]C=O`, the compound was classed as inactive in [1] and in assay [10]. The Potency result in assay [8] was “inactive”.
For `CN(C)C(C)(C)CO`, the result in assay [1] and in assay [10] was inactive. The Potency entry in [3], in assay [4] and in [8] was “inactive” in each case.
`CCCCCCCCCCCCCBr`: the compound was classed as inactive in assay [1] and in [10]. The Potency in assay [3] is 54.3 µM (active). For the same compound, the Potency result in [4] and in assay [8] was “inactive” throughout.
Regarding `C=C(C)c1cccc(C(C)(C)N=C=O)c1`, the result in assay [1] and in assay [10] was inactive. For the same compound, the Potency result in assay [8] is “inactive”.
For `OCCN1CCOCC1`, the compound was called inactive in assay [1] and in assay [10]. In addition, the Potency entry in assay [3], in assay [4] and in [8] was “inactive” each time.
`CC(C)c1ccc(C=O)cc1`: the result in assay [1] and in assay [10] was inactive. For the same compound, the Potency entry in assay [3], in [4] and in assay [8] was “inactive” throughout.
Regarding `C=CCSSCCC`, the compound was classed as inactive in [1] and in assay [10]. The Potency result in [3], in [4] and in assay [8] was “inactive” in each case.
Consider `CCCC(=O)OCCC(C)CCC=C(C)C` (stereo not drawn), for which the compound was called inactive in [1]. In addition, in assay [8], the Potency entry is “inactive”.
On to `COC(=O)CCCCC(=O)O`, for which the compound was classed as inactive in assay [1]. The Potency entry in [3] and in assay [8] was “inactive” in each case.
As to `COc1ccc2c(c1)c1c3n2CCN(C)C3=NCC1`, the result in assay [1], in assay [10] and in assay [5] was inactive. Besides, the Potency in assay [4] was 23.7 µM (active). For the same compound, the Potency entry in [7] and in assay [8] was “inactive” in each case.
As to `CCC(C)C(C)=O` (stereo not drawn), the Potency result in assay [2], in assay [3], in assay [4] and in assay [8] was “inactive” in each case. Moreover, in [10], the compound was called inactive.
In the case of `CCCC(CC)c1ccccc1` (stereo not drawn), the compound was called inactive in assay [1]. The Potency entry in assay [3], in assay [4] and in [8] was “inactive” in each case.
With `C=C(C)[C@@H]1CC=C(C)CC1`, the compound was classed as inactive in assay [1] and in assay [10]. Besides, the Potency in assay [3] was 68.6 µM (active).
As for `Cc1ccnc(N)c1`, the call in [1] and in [10] was inactive. Moreover, the Potency in assay [3] and in assay [4] was 48.6 µM (active) each time. For the same compound, the Potency result in assay [8] is “inactive”.
`C=C(C)[C@@H]1CC=C(C)C(=O)C1`: the call in assay [1] and in assay [10] was inactive. The Potency entry in [3], in assay [4] and in assay [8] was “inactive” each time.
As to `CC(=O)CC(=O)OC(C)(C)C`, the Potency result in [2], in assay [3], in assay [4], in assay [7] and in assay [8] was “inactive” in each case. Further, the result in assay [10], in assay [5] and in assay [9] was inactive.
